Source: PubChem BioAssay (National Center for Advancing Translational Sciences (NCATS))
DT40 TDP1 CPT – DT40-hTDP1 cell growth loss with CPT; AID 686979; Potency, µM (series often up to 46.2 µM), hits mostly inhibitors; chicken DT40 Tdp1-/-;hTDP1 cells + 20 nM CPT, ATP luminescence, 48 h; actives 12% (n = 420,000); further: nearly all actives have a fitted effect of over 55% in size
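Chicken DT40 Tdp1-/- cells stably complemented with human TDP1 were seeded at 400 cells/well in medium containing 20 nM camptothecin, exposed to pin-transferred compounds, and grown at 37 °C for at least 48 hr. Viability was read as ATP luminescence.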
HT1080 IDH1KD tx – toxicity to HT-1080 IDH1 knockdown cells (counter line); HT-1080 IDH1 knockdown viability, ATP luminescence, 48 h; Potency, µM (titrated, usually from 46.1 µM), actives largely listed as cytotoxic; actives 2% (n = 360,000)
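HT-1080-IDH1KD cells (IDH1 knocked down), 750/well in RPMI with 5% FBS, treated with compound 48 h at 37 degrees C. Viability by CellTiter-Glo luminescence, normalised to DMSO and no-cell wells; concentration-response curves classed.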
IL-1B inflam inh – inhibitors of inflammasome signaling (IL-1 beta secretion). THP-1 LPS/ATP IL-1B secretion, AlphaLISA, 16 h; hits give low values. activity change, % at 57.5 µM. actives 4.7% (n = 360,000). AID 743279; in the data active means activity change below about -50%; inconclusive means mostly about -30% to -49%
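Secreted IL-1B measured by AlphaLISA bead assay after 16 h compound exposure of THP-1 cells; compounds (final up to 57.5 uM) added 1 h before LPS (250 ng/mL) and ATP (1.25 mM) stimulation; lower signal means less secretion.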
HT1080-NT tox – kills 2HG-producing HT-1080-NT fibrosarcoma cells. HT-1080-NT fibrosarcoma viability, CellTiter-Glo ATP luminescence, 48 h. Potency, µM (highest dose often 46.1 µM), hits mostly cytotoxic. actives 1.6% (n = 360,000);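 further: NT is the 2HG producing partner of a matched IDH1 knockdown line; nearly all actives have a fitted effect of over 55% in size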
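Fibrosarcoma NT cells, 750 per well in 5% FBS RPMI, were exposed to compound for 48 hours. Viability: CellTiter-Glo luminescence.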
DT40 TDP1 no CPT – qHTS for Inhibitors of human tyrosyl-DNA phosphodiesterase 1 (TDP1): qHTS in cells in absence of CPT; DT40 Tdp1-/- hTDP1 cells, no CPT, ATP luminescence, 48 h; Potency, µM (top dose mostly 46.2 µM), most hits filed as inhibitors; actives 15% (n = 420,000); further: nearly all actives have a fitted effect of over 55% in size
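Cells were dispensed at 400 per well, compounds added by pin tool, plates incubated ≥48 hr at 37 °C, then CellTiter-Glo added for 30 min at room temperature before luminescence reading. Line: DT40 Tdp1-/- complemented with hTDP1; camptothecin omitted.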
Hits are given with their value; . = inactive; ? = inconclusive; / = no result shown; ! = not active in a repeat; [ ] = another dose, or the depositor's remark. In the library only some 19% were active in any assay of this set; here they are far more common. Unless noted, the call rests on the fitted dose curve; in most records, active means well fitted curve in the direction sought with a large enough effect; inconclusive means small, poorly fitted or top-dose-only effect, or another doubt; inactive means no such curve, though single readings can be large; an effect the other way counts as inactive or inconclusive.

SMILES	DT40 TDP1 CPT	HT1080 IDH1KD tx	IL-1B inflam inh	HT1080-NT tox	DT40 TDP1 no CPT
CCc1ccc(C(=O)c2cncc(Br)c2)cc1	10µM	.	.	.	8.2µM
Cc1cc(C)cc(Nc2cc(C(=O)NCCCN(C)C3CCCCC3)c3ccccc3n2)c1	4.61µM	/	/	/	3.26µM
COc1cc(O)c(C(=O)c2ccccc2)cc1S(=O)(=O)O	.	/	/	/	.
COCCNC(=O)CSc1nc2cc3c(cc2c(=O)n1Cc1ccc(C(=O)NCCc2ccc(OC)c(OC)c2)cc1)OCO3	8.2µM	/	/	/	21µM
Cc1ccc(Cl)cc1NC(=O)CSc1nc2c(c(=O)[nH]1)CN(Cc1ccccc1)CC2	.	/	/	/	?
COc1ccc(-c2ccc3c(c2)[C@@H]2C[C@H](N(C)C(=O)Nc4ccccc4)[C@H]([C@H](C)O)C(=O)N2CC3)cc1	?	.	.	.	?
O=C(c1ccccc1)C1CCN(C(=O)c2ccco2)CC1	.	.	?	.	.
CC(C)[C@H](NC(=O)N1CCn2c1nc1ccccc12)C(=O)NCC1CCCO1 (stereo not given in full)	.	.	.	.	.
Cc1ccc(NC(=O)c2sc(Cl)nc2-c2ccccc2)cc1C	?	.	.	.	18µM
O=C(Nc1cc(SCCO)cc([N+](=O)[O-])c1)c1ccco1	.	.	.	.	?
CC(C)N1CCc2c(sc(NC(=O)c3ccc(S(=O)(=O)N4CCOCC4)cc3)c2C#N)C1	23.1µM	.	.	.	20.6µM
COc1ccc(NC(=O)C2=CC(c3ccc(OC)cc3)=NS(=O)(=O)N2C)cc1	?	.	.	.	21µM
CCOc1cc(/C=N/O)ccc1OCc1ccc(F)cc1	?	.	.	.	?
CCC(O)C1CCN(Cc2cn(Cc3ccccc3)nc2-c2cc3ccccc3o2)CC1 (stereo not given)	?	.	.	?	?
COc1ccc(-c2c(-c3ccccc3)c(C(=O)C(=O)NCCCN(C)C)n3ccc4cc(OC)c(OC)cc4c23)cc1OC	3.3µM	?	.	?	18µM
CCn1nnnc1SCC(=O)Nc1ccc2c(c1)OCCO2	.	.	.	.	.
Cc1ccc(N2C(=O)CC(Sc3ccccc3C(=O)O)C2=O)cc1 (stereo not given)	7.3µM	.	.	.	15µM
COc1ccc(N2CCN(C(=O)CC34CC5CC(CC(C5)C3)C4)CC2)c([N+](=O)[O-])c1	20.6µM	.	.	.	16.4µM
COc1cc(/C=C2\SC(=S)N(CCC(=O)Nc3ccc(O)cc3)C2=O)cc(OC)c1OC	?	?	.	?	16µM
CCOc1ccccc1NC(=O)CCCc1ccc(OC)c(C)c1	?	?	.	.	?
COc1cccc(N2CCN(CC(=O)N3CCN(S(=O)(=O)c4ccc(Cl)cc4)CC3)CC2)c1	?	.	.	.	18.4µM
COc1cc(OC)cc(C(=O)N(Cc2ccco2)c2c(N)n(Cc3ccccc3)c(=O)[nH]c2=O)c1	.	.	.	.[9.24 µM]	.
CC(C)CCC(O)(CCC(C)C)C(=O)NN1CCCCC1	.	.	.	.	.
COc1ccc(CNC(=O)CCc2nc3cccnc3n2Cc2ccccc2)cc1	?	/	/	/	.
COc1ccccc1CNC(=O)CS(=O)(=O)Cc1ccccc1	.	.	.	.	.
O=C(NCc1ccc(Cl)c(Cl)c1)c1cc(C2CCCCN2C(=O)c2ccccc2)on1 (stereo not given)	18.4µM	.	?	.	13µM
CC(=O)Nc1ccc(NC(=O)COC(=O)/C(=C/c2ccccc2)n2nnnc2C)cc1	12µM	?	-76	?	13µM
CC(=O)c1sc(-c2ccc(F)cc2)cc1NS(=O)(=O)c1ccccc1	.	.	.	.	.
